Reference: PubChem BioAssay (EPA / NIEHS)
Values joined by “and” are separate entries in the source; they are usually repeats but may differ in a detail not shown here. Identical values can stand only once. Results filed as inconclusive are left out. Some structures have more than one record in an assay (separate samples or runs), and their calls can disagree. Active and inactive are the calls of the source. The calls were made as follows, unless noted: active = hit-call score of the fitted dose curve at least 0.9, where 1 is the maximum; inconclusive = response in the unintended direction; inactive = score below 0.9.

Key:
[1] = test system: turtle Estrogen Receptor (ERa), gene 101933533; test: ATG_trERa_XSP2: Attagene TRANS-FACTORIAL Multi-Species (XSP2) HepG2 Assay for turtle Estrogen Receptor (ERa) (AID 2283812);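 also: human HepG2 liver cells transiently expressing turtle ERa-Gal4 chimeric receptor; actives raise reporter signal above DMSO so AC50 reflects agonist activity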
In short: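 HepG2 cells transiently transfected with GAL4-UAS reporter units expressing turtle ERa-Gal4 chimera. Reporter mRNA measured after 24 h dosing by RT-PCR, fluorescent labelling and capillary electrophoresis; gain of signal fitted versus DMSO.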

[2] = target: Estrogen receptor beta (Homo sapiens) (UniProt Q92731); test: ATG_hERb_XSP2: Attagene TRANS-FACTORIAL Multi-Species (XSP2) HepG2 Assay for human Estrogen Receptor (ERb) (AID 2283813);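 also: actives raise reporter mRNA above DMSO so AC50 reflects agonist induction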
Sequence of Estrogen receptor beta (Homo sapiens) (Q92731 whole entry, looked up, the tested form may be a part): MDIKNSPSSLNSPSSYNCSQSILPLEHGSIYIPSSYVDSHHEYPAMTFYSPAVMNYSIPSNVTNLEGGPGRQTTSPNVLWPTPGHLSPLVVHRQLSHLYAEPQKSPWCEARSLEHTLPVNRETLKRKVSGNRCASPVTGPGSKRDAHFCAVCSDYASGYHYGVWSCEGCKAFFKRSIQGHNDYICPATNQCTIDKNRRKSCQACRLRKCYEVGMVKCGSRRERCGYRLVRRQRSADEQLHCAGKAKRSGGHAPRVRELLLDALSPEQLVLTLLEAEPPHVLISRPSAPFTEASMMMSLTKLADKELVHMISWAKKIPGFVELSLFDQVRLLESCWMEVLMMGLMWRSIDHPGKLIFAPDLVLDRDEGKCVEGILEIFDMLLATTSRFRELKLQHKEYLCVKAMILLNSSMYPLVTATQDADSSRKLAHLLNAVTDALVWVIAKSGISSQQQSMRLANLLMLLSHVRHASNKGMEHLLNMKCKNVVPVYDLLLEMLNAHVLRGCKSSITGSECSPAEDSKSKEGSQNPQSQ
In short: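 HepG2 cells transiently transfected with GAL4-UAS reporter units and chimeric human ERb-Gal4, 24 h exposure. Reporter mRNA quantified by RT-PCR with FAM labelling, HpaI digestion and capillary electrophoresis; gain of signal versus DMSO.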

[3] = target: zebrafish Estrogen Receptor (ER1), esr1 (gene 259252) (UniProt P57717); test: ATG_zfER1_XSP2: Attagene TRANS-FACTORIAL Multi-Species (XSP2) HepG2 Assay for zebrafish Estrogen Receptor (ER1) (AID 2283816)
Sequence of zebrafish Estrogen Receptor (ER1), esr1 (gene 259252) (P57717 whole entry, looked up, the tested form may be a part): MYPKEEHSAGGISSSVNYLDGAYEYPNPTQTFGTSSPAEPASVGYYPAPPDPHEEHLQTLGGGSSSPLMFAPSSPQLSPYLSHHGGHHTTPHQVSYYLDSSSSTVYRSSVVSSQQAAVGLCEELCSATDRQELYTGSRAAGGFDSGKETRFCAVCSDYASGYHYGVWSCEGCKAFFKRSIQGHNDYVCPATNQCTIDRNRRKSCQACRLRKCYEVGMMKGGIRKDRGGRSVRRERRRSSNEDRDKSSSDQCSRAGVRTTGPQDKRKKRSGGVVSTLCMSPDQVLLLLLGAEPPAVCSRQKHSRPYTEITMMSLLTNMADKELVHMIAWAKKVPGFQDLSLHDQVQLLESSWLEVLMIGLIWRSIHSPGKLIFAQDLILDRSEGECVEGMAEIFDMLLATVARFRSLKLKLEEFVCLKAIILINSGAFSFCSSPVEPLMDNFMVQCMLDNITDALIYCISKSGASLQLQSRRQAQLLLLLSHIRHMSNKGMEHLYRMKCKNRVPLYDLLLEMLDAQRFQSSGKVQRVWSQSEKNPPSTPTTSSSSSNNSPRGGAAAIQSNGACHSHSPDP
In short: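 HepG2 cells transiently transfected with a GAL4-UAS reporter and a chimeric zebrafish ER1-Gal4 construct, dosed 24 h. Reporter mRNA quantified by RT-PCR, labelling, HpaI digestion and capillary electrophoresis, relative to DMSO.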

[4] = target: chicken Estrogen Receptor (ERa), ESR1 (gene 396099) (UniProt P06212); test: ATG_chERa_XSP2: Attagene TRANS-FACTORIAL Multi-Species (XSP2) HepG2 Assay for chicken Estrogen Receptor (ERa) (AID 2283817);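 also: actives raise reporter signal above DMSO so AC50 reflects ER activation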
Sequence of chicken Estrogen Receptor (ERa), ESR1 (gene 396099) (P06212 whole entry, looked up, the tested form may be a part): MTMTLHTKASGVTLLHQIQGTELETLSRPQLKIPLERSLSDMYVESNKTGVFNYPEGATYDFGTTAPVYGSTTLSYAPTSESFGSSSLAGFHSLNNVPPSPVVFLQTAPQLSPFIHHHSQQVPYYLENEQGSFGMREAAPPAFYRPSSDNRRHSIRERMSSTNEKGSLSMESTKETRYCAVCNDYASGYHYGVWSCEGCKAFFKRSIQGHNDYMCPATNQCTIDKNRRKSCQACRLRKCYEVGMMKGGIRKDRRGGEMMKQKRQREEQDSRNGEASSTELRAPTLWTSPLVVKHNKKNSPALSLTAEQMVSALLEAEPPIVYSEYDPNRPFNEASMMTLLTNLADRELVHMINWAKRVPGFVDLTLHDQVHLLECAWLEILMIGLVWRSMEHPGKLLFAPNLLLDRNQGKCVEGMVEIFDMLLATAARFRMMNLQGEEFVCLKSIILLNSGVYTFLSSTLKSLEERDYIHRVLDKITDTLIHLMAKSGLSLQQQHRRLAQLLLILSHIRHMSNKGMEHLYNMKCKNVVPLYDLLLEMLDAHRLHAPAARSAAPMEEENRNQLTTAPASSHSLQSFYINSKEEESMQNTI
In short: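 Transiently transfected HepG2 cells expressing chimeric chicken ERa-GAL4 reporter units, dosed 24 h with 3 nM 6-alpha-fluorotestosterone and 1.5 nM norgestrel present. Reporter mRNA measured by RT-PCR and capillary electrophoresis; gain-of-signal fitted relative to DMSO.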

[5] = test system: zebrafish Estrogen Receptor (ER2a), gene 317734; test: ATG_zfER2a_XSP2: Attagene TRANS-FACTORIAL Multi-Species (XSP2) HepG2 Assay for zebrafish Estrogen Receptor (ER2a) (AID 2283818);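 also: hits raise reporter mRNA so AC50 reflects activation of zebrafish ER2a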
In short: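 HepG2 cells transiently transfected with GAL4-UAS reporter units and chimeric zebrafish ER2a-Gal4, exposed 24 h; medium contains 3 nM 6-alpha-fluorotestosterone and 1.5 nM norgestrel. Reporter mRNA quantified by RT-PCR, HpaI digestion, capillary electrophoresis; gain versus DMSO.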

[6] = test system: frog Estrogen Receptor (ER), gene 398734; test: ATG_frER1_XSP2: Attagene TRANS-FACTORIAL Multi-Species (XSP2) HepG2 Assay for frog Estrogen Receptor (ER) (AID 2283821);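 also: hits raise reporter mRNA above DMSO baseline so potency means agonist or activator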
In short: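 HepG2 cells transiently transfected with GAL4-UAS reporter units expressing a chimeric frog ER-Gal4 protein; 24 h exposure. Reporter mRNA quantified by RT-PCR, fluorescent labelling and capillary electrophoresis; gain of signal fitted against DMSO baseline.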

[7] = ATG_M_19_XSP2: Attagene TRANS-FACTORIAL Multi-Species (XSP2) HepG2 Assay for M32 Transcription Factor (Internal Marker) (AID 2283822)
In short: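 Internal background marker in a multi-species nuclear receptor TRANS panel: transfected HepG2 cells exposed 24 h, with 3 nM 6-alpha-fluorotestosterone and 1.5 nM norgestrel present. Readout is RT-PCR of reporter transcripts resolved by capillary electrophoresis, gain-of-signal versus DMSO.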

[8] = test system: zebrafish Estrogen Receptor (ER2b), gene 317733; test: ATG_zfER2b_XSP2: Attagene TRANS-FACTORIAL Multi-Species (XSP2) HepG2 Assay for zebrafish Estrogen Receptor (ER2b) (AID 2283823);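 also: fitted upward as reporter gain over DMSO so potency reflects activation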
In short: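 Transfect HepG2 with GAL4-UAS reporter constructs; dose chemicals, 24 h; isolate RNA, RT-PCR, FAM-label, HpaI digest; capillary electrophoresis. Gain-of-signal vs DMSO.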

[9] = test system: frog Estrogen Receptor (ER2), gene 100174814; test: ATG_frER2_XSP2: Attagene TRANS-FACTORIAL Multi-Species (XSP2) HepG2 Assay for frog Estrogen Receptor (ER2) (AID 2283828)
In short: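 HepG2 cells transiently transfected with multiplexed GAL4-UAS reporter units expressing chimeric frog ER2–Gal4 protein; reporter mRNA measured 24 h after chemical dosing by RT-PCR, fluorescent labeling and capillary electrophoresis. Gain-of-signal fitted relative to DMSO baseline.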

[10] = target: Peroxisome proliferator-activated receptor gamma (Homo sapiens) (UniProt P37231); test: ATG_hPPARg_XSP2: Attagene TRANS-FACTORIAL Multi-Species (XSP2) HepG2 Assay for human Peroxisome Proliferator-activated Receptor gamma (PPARg) (AID 2283829);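 also: actives raise reporter mRNA above DMSO so AC50 reflects PPARg activation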
Sequence of Peroxisome proliferator-activated receptor gamma (Homo sapiens) (P37231 whole entry, looked up, the tested form may be a part): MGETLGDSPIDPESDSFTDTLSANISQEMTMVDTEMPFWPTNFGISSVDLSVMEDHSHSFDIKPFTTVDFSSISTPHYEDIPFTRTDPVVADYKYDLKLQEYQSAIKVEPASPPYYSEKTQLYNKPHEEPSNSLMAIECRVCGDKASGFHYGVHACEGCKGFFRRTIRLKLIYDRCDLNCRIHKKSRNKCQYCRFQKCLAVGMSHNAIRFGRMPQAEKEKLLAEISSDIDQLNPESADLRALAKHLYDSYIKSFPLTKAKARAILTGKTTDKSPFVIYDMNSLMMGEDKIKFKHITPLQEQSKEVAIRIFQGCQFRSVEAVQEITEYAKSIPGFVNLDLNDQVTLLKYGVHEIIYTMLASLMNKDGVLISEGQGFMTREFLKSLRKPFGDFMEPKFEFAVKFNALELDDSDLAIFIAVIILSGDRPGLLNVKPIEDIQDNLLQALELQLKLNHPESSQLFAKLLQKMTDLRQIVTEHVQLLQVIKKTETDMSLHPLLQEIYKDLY
In short: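 Transient MRTU transfection, HepG2; TRANS format (exogenous NR-Gal4 chimeras). 24 h chemical exposure with 3 nM 6-alpha-fluorotestosterone and 1.5 nM norgestrel present. Readout: reporter mRNA via RT-PCR/CE fluorescence, up-direction vs DMSO.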

[11] = target: mouse Peroxisome Proliferator-activated Receptor gamma (PPARg), Pparg (gene 19016) (UniProt P37238); test: ATG_mPPARg_XSP2: Attagene TRANS-FACTORIAL Multi-Species (XSP2) HepG2 Assay for mouse Peroxisome Proliferator-activated Receptor gamma (PPARg) (AID 2283830);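 also: hits are gains in reporter mRNA above DMSO so AC50 marks activation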
Sequence of mouse Peroxisome Proliferator-activated Receptor gamma (PPARg), Pparg (gene 19016) (P37238 whole entry, looked up, the tested form may be a part): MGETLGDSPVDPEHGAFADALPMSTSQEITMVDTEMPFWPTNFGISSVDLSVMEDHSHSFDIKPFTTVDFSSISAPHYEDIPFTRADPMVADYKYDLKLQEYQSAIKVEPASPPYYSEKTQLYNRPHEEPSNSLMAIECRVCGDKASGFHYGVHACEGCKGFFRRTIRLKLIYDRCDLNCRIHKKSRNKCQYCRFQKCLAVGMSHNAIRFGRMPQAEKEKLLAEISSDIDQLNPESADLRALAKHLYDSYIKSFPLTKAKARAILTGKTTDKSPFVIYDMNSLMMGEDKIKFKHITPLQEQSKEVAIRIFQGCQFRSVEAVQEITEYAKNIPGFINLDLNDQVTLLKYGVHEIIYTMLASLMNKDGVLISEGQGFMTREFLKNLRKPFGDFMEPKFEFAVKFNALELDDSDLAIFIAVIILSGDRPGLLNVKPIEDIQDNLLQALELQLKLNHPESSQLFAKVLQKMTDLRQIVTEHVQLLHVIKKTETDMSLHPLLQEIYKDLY
In short: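 HepG2 cells transiently transfected with GAL4-UAS reporter units for chimeric NR-Gal4 proteins including mouse PPARg, exposed 24 h; medium contained 3 nM 6-alpha-fluorotestosterone and 1.5 nM norgestrel. Reporter mRNA quantified by RT-PCR, HpaI digestion and capillary electrophoresis, vs DMSO.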

[12] = target: Nuclear receptor subfamily 1 group I member 2 (Mus musculus) (UniProt O54915); test: ATG_mPXR_XSP2: Attagene TRANS-FACTORIAL Multi-Species (XSP1) HepG2 Assay for mouse Pregnane X Receptor (PXR) (AID 2283831)
Sequence of Nuclear receptor subfamily 1 group I member 2 (Mus musculus) (O54915 whole entry, looked up, the tested form may be a part): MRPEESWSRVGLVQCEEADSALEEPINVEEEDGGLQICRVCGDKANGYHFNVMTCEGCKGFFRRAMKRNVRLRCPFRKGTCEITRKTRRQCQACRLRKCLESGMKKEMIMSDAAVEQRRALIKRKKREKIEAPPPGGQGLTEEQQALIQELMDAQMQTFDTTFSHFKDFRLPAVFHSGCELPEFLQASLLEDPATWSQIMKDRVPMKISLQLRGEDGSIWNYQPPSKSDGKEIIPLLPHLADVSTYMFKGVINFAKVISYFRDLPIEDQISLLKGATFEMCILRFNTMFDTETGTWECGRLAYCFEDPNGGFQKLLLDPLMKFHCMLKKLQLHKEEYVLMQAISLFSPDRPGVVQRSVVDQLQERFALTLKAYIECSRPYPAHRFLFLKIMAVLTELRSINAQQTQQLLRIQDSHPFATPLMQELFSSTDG
In short: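 Transient HepG2 transfection, multiplexed GAL4-UAS reporters, NR-GAL4 chimeras. 24 h compound exposure. Readout: reporter mRNA, RT-PCR, fluorescent capillary electrophoresis; positive direction vs DMSO baseline.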

[13] = target: zebrafish Thyroid Hormone Receptor alpha (TRa), thraa (gene 30670) (UniProt Q98867); test: ATG_zfTRa_XSP2: Attagene TRANS-FACTORIAL Multi-Species (XSP1) HepG2 Assay for zebrafish Thyroid Hormone Receptor alpha (TRa) (AID 2283832);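 also: actives raise zebrafish TRa-Gal4 reporter transcript above DMSO baseline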
Sequence of zebrafish Thyroid Hormone Receptor alpha (TRa), thraa (gene 30670) (Q98867 whole entry, looked up, the tested form may be a part): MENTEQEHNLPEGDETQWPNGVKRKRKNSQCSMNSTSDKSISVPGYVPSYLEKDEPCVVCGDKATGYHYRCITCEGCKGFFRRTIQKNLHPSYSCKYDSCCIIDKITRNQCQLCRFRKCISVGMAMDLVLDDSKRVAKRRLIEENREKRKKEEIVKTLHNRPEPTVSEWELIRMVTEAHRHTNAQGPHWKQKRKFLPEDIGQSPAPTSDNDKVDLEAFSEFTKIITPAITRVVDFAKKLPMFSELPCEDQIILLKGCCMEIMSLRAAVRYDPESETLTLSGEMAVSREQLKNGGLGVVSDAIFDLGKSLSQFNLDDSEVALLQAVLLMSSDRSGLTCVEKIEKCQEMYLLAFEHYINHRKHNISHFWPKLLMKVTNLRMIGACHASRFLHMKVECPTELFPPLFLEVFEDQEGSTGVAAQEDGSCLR
In short: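 Chimeric receptor-Gal4 activity was assessed in transfected human liver HepG2 cells 24 h after dosing, using reporter transcript levels detected by RT-PCR and capillary electrophoresis. DMSO served as baseline.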

[14] = test system: zebrafish Peroxisome Proliferator-activated Receptor gamma (PPARg), gene 557037; test: ATG_zfPPARg_XSP2: Attagene TRANS-FACTORIAL Multi-Species (XSP2) HepG2 Assay for zebrafish Peroxisome Proliferator-activated Receptor gamma (PPARg) (AID 2283833);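 also: actives increase reporter signal over DMSO so AC50 reflects activation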
In short: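 Transfect HepG2 with multiplexed GAL4-UAS reporter constructs; dose chemical 24 h; isolate RNA, reverse-transcribe, PCR-amplify, label and digest reporter products; resolve by capillary electrophoresis. Activity taken as increase over DMSO.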

[15] = target: zebrafish Thyroid Hormone Receptor beta (TRb), thrb (gene 30607) (UniProt Q9PVE4); test: ATG_zfTRb_XSP2: Attagene TRANS-FACTORIAL Multi-Species (XSP1) HepG2 Assay for zebrafish Thyroid Hormone Receptor beta (TRb) (AID 2283836)
Sequence of zebrafish Thyroid Hormone Receptor beta (TRb), thrb (gene 30607) (Q9PVE4 whole entry, looked up, the tested form may be a part): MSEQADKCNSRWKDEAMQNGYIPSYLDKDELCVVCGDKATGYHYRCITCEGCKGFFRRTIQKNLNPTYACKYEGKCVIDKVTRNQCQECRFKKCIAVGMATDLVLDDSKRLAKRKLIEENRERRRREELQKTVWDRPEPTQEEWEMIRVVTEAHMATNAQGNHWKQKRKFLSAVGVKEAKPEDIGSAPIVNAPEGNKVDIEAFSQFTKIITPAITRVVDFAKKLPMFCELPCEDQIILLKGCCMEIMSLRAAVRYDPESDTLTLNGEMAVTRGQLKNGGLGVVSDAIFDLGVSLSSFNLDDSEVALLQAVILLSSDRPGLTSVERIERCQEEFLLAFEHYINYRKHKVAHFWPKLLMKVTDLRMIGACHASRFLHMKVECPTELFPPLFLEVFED
In short: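 Fluorescence of labelled reporter cDNA fragments, separated by capillary electrophoresis, gives mRNA induction from exogenous NR-Gal4 chimeras in transiently transfected HepG2 cells after 24 h dosing; 3 nM 6-alpha-fluorotestosterone and 1.5 nM norgestrel included in the run.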

[16] = target: GAL4 Transcription Factor (Internal Marker), GAL4 (gene 855828) (UniProt P04386); test: ATG_GAL4_XSP2: Attagene TRANS-FACTORIAL Multi-Species (XSP2) HepG2 Assay for GAL4 Transcription Factor (Internal Marker) (AID 2283814);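 also: GAL4 reporter mRNA background control in MRTU transfected cells not a receptor target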
In short: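 HepG2 cells transiently transfected with GAL4-UAS reporter units, stimulated with 3 nM 6-alpha-fluorotestosterone plus 1.5 nM norgestrel, dosed 24 h. Reporter mRNA by RT-PCR/capillary electrophoresis; gain-of-signal fit versus DMSO, background control.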

[17] = test system: chicken Androgen Receptor (AR), gene 422165; test: ATG_chAR_XSP2: Attagene TRANS-FACTORIAL Multi-Species (XSP2) HepG2 Assay for chicken Androgen Receptor (AR) (AID 2283819);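 also: hits raise reporter mRNA above DMSO so potency is for activation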
In short: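 HepG2 cells transiently transfected with chicken AR–GAL4 chimeric reporter constructs, stimulated with 3 nM 6-alpha-fluorotestosterone plus 1.5 nM norgestrel, dosed 24 h. Reporter mRNA quantified by RT-PCR and capillary electrophoresis; gain of signal fitted versus DMSO.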

[18] = target: Estrogen receptor (Homo sapiens) (UniProt P03372); test: ATG_hERa_XSP2: Attagene TRANS-FACTORIAL Multi-Species (XSP2) HepG2 Assay for human Estrogen Receptor (ERa) (AID 2283827)
Sequence of Estrogen receptor (Homo sapiens) (P03372 whole entry, looked up, the tested form may be a part): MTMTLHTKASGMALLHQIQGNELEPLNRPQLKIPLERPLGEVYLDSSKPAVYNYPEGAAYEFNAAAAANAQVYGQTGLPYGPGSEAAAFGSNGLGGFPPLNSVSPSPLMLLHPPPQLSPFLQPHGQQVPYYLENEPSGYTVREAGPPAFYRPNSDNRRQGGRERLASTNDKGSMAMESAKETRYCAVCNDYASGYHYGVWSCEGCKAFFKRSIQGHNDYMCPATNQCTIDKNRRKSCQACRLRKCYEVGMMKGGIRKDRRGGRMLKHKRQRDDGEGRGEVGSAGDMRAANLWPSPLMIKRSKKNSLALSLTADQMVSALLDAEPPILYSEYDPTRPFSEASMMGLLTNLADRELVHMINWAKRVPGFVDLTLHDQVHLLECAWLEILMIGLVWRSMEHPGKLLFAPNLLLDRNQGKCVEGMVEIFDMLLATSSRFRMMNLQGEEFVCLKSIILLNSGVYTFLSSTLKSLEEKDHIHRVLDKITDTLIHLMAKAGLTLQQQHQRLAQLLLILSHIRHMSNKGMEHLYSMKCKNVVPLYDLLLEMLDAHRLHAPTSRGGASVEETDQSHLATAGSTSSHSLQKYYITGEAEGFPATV
In short: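 HepG2 cells transiently transfected with multiplexed GAL4-UAS reporters driven by chimeric receptor-Gal4 proteins, dosed 24 h with 3 nM 6-alpha-fluorotestosterone and 1.5 nM norgestrel present. Reporter mRNA by RT-PCR and capillary electrophoresis; gain-of-signal fit versus DMSO.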

[19] = test system: turtle Thyroid Hormone Receptor, alpha (TRa), gene 101949057; test: ATG_trTRa_XSP2: Attagene TRANS-FACTORIAL Multi-Species (XSP1) HepG2 Assay for turtle Thyroid Hormone Receptor, alpha (TRa) (AID 2283834);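 also: hits raise reporter mRNA over the DMSO baseline so AC50 marks activators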
In short: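 Readout: reporter mRNA induction, fluorescence after RT-PCR, HpaI digestion and capillary electrophoresis. Transiently transfected HepG2, exogenous NR-Gal4 chimera driving GAL4-UAS reporter, 24 h compound exposure. Activity fitted upward relative to DMSO baseline.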

[20] = ATG_M_61_XSP2: Attagene TRANS-FACTORIAL Multi-Species (XSP2) HepG2 Assay for M61 Transcription Factor (Internal Marker) (AID 2283835; active = hit-call score of the fitted dose curve at least 0.9, where 1 is the maximum; inactive = score below 0.9;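 also: active means a rise in signal above the DMSO baseline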)
In short: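 HepG2 cells transiently transfected with multiple GAL4-UAS reporter units; reporter mRNA measured 24 h after dosing by RT-PCR, fluorescent labelling and capillary electrophoresis. Medium contained 3 nM 6-alpha-fluorotestosterone and 1.5 nM norgestrel; internal marker, DMSO baseline.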

Measured: AC50

Clc1nc(Cl)c(Cl)c(Cl)c1Cl
active: [1] 26.2 µM and 151 µM | [4] 26.6 µM and 86.3 µM | [6] 100 µM | [8] 184 µM | [9] 26 µM | [10] 1.04 µM and 14.9 µM | [11] 1.48 µM and 2.05 µM
inactive: [2] | [3] | [5] | [6] | [7] | [8] | [12] | [13] | [14] | [15]

O=P(OC(CCl)CCl)(OC(CCl)CCl)OC(CCl)CCl
inactive: [1] | [2] | [16] | [3] | [4] | [17] | [6] | [8] | [9] | [13] | [14] | [19] | [20] | [15]
active: [18] 7.39 µM | [10] 50.5 µM | [11] 26.2 µM | [12] 703 nM

Oc1ccc2c(c1)-c1ccccc1C2
inactive: [5] | [13] | [19] | [20] | [15]
active: [1] 6.32 µM and 3.91 µM | [2] 5.52 µM and 2.58 µM | [3] 14.7 µM and 6.87 µM | [4] 4.69 µM and 2.17 µM | [5] 2.55 µM | [6] 4.78 µM and 2.89 µM | [8] 21.4 µM and 12.1 µM | [9] 6.95 µM and 3.52 µM | [10] 19.8 µM and 28.4 µM | [11] 43.9 µM and 49.3 µM | [12] 17.1 µM and 44.2 µM
